The values that follow come from article PMC5540273 (PLoS ONE, 2017).

SMILES strings stand for the structures.
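Note: KINOMEscan kinase panel screen.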

This experiment concerns PFTAIRE2. To be noted: concentration: 1 μM, replicates: in singlicate; n = 1.
As for `FC(F)(F)c1ccc(/C=C/c2cncnc2Nc2ccc3[nH]c(Cc4ccccc4)nc3c2)cc1` [GW709199], the “%Inh” value is 33%.
`COc1ccc(Nc2nccc(NCCNC(=O)c3cc4ccccc4s3)n2)cc1` [GSK1379896]: the “%Inh” value is recorded as 14%.
Turning to `Cl.Cl.NCC(NCc1ccc(-c2ccnc3[nH]ccc23)s1)c1ccccc1` (centres unmarked) [GSK1321565], the “%Inh” value amounted to 4%.
Under `O=C(Nc1cccc(-c2nn3ncccc3c2-c2ccnc(Nc3ccccc3)n2)c1)c1c(F)cccc1F` [GSK198271] stands 23%; under `Cn1cc(-c2ccc3c(c2)CCN3C(=O)Cc2cccc(F)c2)c2c(N)ncnc21` [GSK2603358], 12%.
Under `Nc1ncc(-c2cccnc2)c2scc(-c3ccc4c(c3)CCN4C(=O)Cc3ccccc3)c12` [GSK683281] stands 33%; under `COC(=O)Nc1nc2cc(Oc3ccc(NC(=O)Nc4cc(C(F)(F)F)ccc4F)cn3)ccc2[nH]1.Cl.Cl` [GW681170], 68%.
Under `CCn1c(-c2nonc2N)nc2c(C#CC(C)(C)O)nc(OC[C@H](N)c3ccccc3)cc21` [GSK943949] stands 0%; under `COc1ccc(Nc2nccc(N3CCC(NC(=O)Nc4cccc(OC)c4)C3)n2)cc1` (centres unmarked) [GSK1379742], 10%.
`O=C(Nc1cccc(Oc2ccc3nc(NC(=O)C4CC4)cn3n2)c1)c1ccccc1C(F)(F)F`: the “%Inh” value came to 7%.
Take `Fc1ccc(-c2ncn(C3CCNCC3)c2-c2ccnc(Oc3ccc(-c4ccccc4)cc3)n2)cc1` [SB-245391]: the “%Inh” value is listed as 13%.
Consider `CC(=O)Nc1nc2cnc(Nc3cc(NC(=O)c4cccc(C5(C#N)CC5)c4Cl)ccc3C)nc2s1`, for which the “%Inh” value is given as 23%.
In the case of `Clc1ccc(-c2nn3ncccc3c2-c2ccnc(Nc3ccc4c(c3)OCCO4)n2)cc1` [GW829116], the “%Inh” value is given as 0%.
Under `O=C(Nc1ccccc1F)NC1CCN(c2ccnc(Nc3ccc(F)cc3)n2)CC1` [GSK1379800] stands 5%.
Under `c1ccc(-c2cnc3nccnn23)cc1` [AH20685] stands 0%.
As for `COc1cc2c(cc1OCCN1CCNCC1)ncc1c3ccc(C#N)cc3[nH]c21`, the “%Inh” value amounted to 53%.
`COc1cccc(C2=C(Nc3ccc(Cl)c(C(=O)O)c3)C(=O)NC2=O)c1` [SB-390769]: the “%Inh” value is 0%.
For `O=C(O)C(F)(F)F.O=C(O)C(F)(F)F.O=c1[nH]ccc2nc(N[C@@H]3CCCNC3)nc(Nc3ccc(S(=O)(=O)N4CCOCC4)cc3)c12` [GSK2177277] the value was 61%; for `COc1cccc(NC(=O)NC2CCN(c3ccnc(Nc4cc(OC)c(OC)c(OC)c4)n3)C2)c1` (centres unmarked) [GSK1379763], 9%; for `O=c1[nH]cc(-c2ccc(N3CCOCC3)cc2)c2sc(-c3cn[nH]c3)cc12` [GSK2276055], 34%.
For `Nc1ncc(-c2ccc3nccc(-c4ccncc4)c3c2)cc1S(=O)(=O)N1CCOCC1` [GSK1627798], the “%Inh” value came to 39%.
With `Cl.c1ccc(-c2ccc3c(Nc4ccc5[nH]ncc5c4)ccnc3c2)nc1` [GW440137], the “%Inh” value is recorded as 12%.
Under `Cc1ccc(C)c(NC(=O)NC2CCN(c3ccnc(Nc4ccc(F)cc4)n3)C2)c1` (centres unmarked) [GSK1379720] stands 4%; under `Cl.Cl.NCC(NC(=O)c1cc(-c2ccccc2)c(-c2ccnc3[nH]ccc23)s1)c1ccccc1` (centres unmarked) [GSK1321561], 6%.
For `Cc1occc1-c1ncc(OC[C@@H](N)Cc2c[nH]c3ccccc23)cc1-c1ccc2[nH]nc(C)c2c1.O=C(O)C(F)(F)F` [GSK682037] the value was 16%.
As for `CN(c1ccc(NC(=O)Nc2cc(C(F)(F)F)ccc2F)cc1)c1ccnc(Nc2ccc(S(N)(=O)=O)cc2)n1` [GW809893], the “%Inh” value is 96.5%.
For `CC(C)c1nc(-c2cccc(NS(=O)(=O)c3c(F)cccc3F)c2F)c(-c2ccnc(Nc3ccc(N4CCOCC4)nc3)n2)s1` [GSK2008607] the value was 94.6%; for `Cc1cccc(Nc2nc(N[C@H]3CCNC3)ncc2C(N)=O)c1.Cl` [GSK2197149], 7%; for `COc1cccc(C(=O)Nc2cccc(Oc3ccc4nc(NC(=O)C5CC5)cn4n3)c2)c1`, 8%.
Under `Cl.c1ccc(-c2ccc3c(Nc4ccc5[nH]ccc5c4)ccnc3c2)nc1` [GW440138] stands 0%; under `CC(=O)N1CCN(c2ccc(Nc3nccc(-c4sc(C(C)C)nc4-c4cccc(NS(=O)(=O)c5cccc(Cl)c5)c4)n3)cn2)CC1` [GSK1660437], 49%.
Regarding `CCn1c(-c2nonc2N)nc2c(C#CC(C)(C)O)ncc(OCCCCN)c21.O=C(O)C(F)(F)F.O=C(O)C(F)(F)F` [GSK507274], the “%Inh” value was found to be 6%.
